Measured values published in PubChem BioAssay (Tox21).
Inconclusive results are not listed. Calls of active or inactive are those of the source. Unless noted, calls follow the shape of the dose curve; as a rule, active = well fitted curve in the direction sought with a large enough effect in the repeat runs; inconclusive = weak or mixed curves; inactive = no such curve, though single readings can be large; an effect the other way counts as inactive or inconclusive.

Assays:
[1] = qHTS assay to identify aromatase inhibitors - cell viability counter screen (AID 743084);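 also: cells stimulated with testosterone during compound exposure; nearly all actives have a fitted effect of over 55% in size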
[2] = molecular target: Aryl hydrocarbon receptor (Homo sapiens) (UniProt P35869); test: qHTS assay to identify small molecule that activate the aryl hydrocarbon receptor (AhR) signaling pathway (AID 743085);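 also: HG2L7.5c1 human HepG2 liver cells with stably integrated DRE-driven firefly reporter; series mostly up to about 70 µM; nearly all actives have a fitted effect of over 15% in size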
Summary of the method: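 Steps: seed HepG2-AhR-luc cells; allow 5 h at 37C; pin-transfer test compound or vehicle; incubate 24 h at 37C; add viability dye (30 min, 37C) and read fluorescence; add luciferase substrate (30 min, RT) and read luminescence.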

[3] = qHTS assay to identify small molecule that activate the aryl hydrocarbon receptor (AhR) signaling pathway - cell viability counter screen (AID 743086);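 also: HepG2 liver cells carrying the AhR DRE luciferase reporter; series mostly up to about 70 µM; nearly all actives have a fitted effect of over 45% in size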
Summary of the method: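 HepG2-AhR-luc (HG2L7.5c1) cells, 4000/well, treated 24 h at 37 C with compound; viability measured as CellTiter-Fluor fluorescence after 30 min in the same wells as the luciferase read.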

[4] = qHTS assay for small molecule agonists of the antioxidant response element (ARE) signaling pathway (AID 743202; active = well fitted activation curve with a large enough effect in the signal ratio in the repeat runs, not every such curve was filed as active; the % refers to the signal ratio)
Summary of the method: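 ARE-bla HepG2 cells (beta-lactamase reporter under the antioxidant response element), plated 5 hours, then exposed to compounds 16 hours at 37 C. LiveBLAzer B/G FRET substrate added for 2 hours at room temperature; fluorescence intensity read.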

[5] = qHTS assay for small molecule agonists of the antioxidant response element (ARE) signaling pathway - cell viability counter screen (AID 743203; calls by dose curve; also: nearly all actives have a fitted effect of over 55% in size)
Summary of the method: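 Seeded at 2,000 cells/well, ARE-bla HepG2 cells were incubated 5 hrs before compound addition. After 16 hrs of treatment at 37C with 5% CO2, CellTiter-Glo reagent was added and luminescence read 30 min later.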

[6] = qHTS assay for small molecule activators of the heat shock response signaling pathway - cell viability counter screen (AID 743209); also: nearly all actives have a fitted effect of over 50% in size
Summary of the method: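 First, HSE-bla HeLa cells were seeded at 1500 cells/well and kept overnight at 37 C. Next, compounds were pinned in and incubated 5 h. After the FRET substrate step, CellTiter-Glo was added and luminescence read 30 min later.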

[7] = qHTS assay for small molecule activators of the heat shock response signaling pathway (AID 743210; active = well fitted activation curve with a large enough effect in the signal ratio in the repeat runs, with a control signal flat, not every such curve was filed as active; the % refers to the signal ratio; also: series mostly up to about 63 µM)
Summary of the method: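 HSE-bla HeLa cells (beta-lactamase reporter under heat shock response elements), plated overnight, then exposed to compounds 5 h at 37 C; LiveBLAzer B/G FRET substrate added, 2.5 h at room temperature, fluorescence intensity read.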

[8] = molecular target: Peroxisome proliferator-activated receptor gamma (Homo sapiens) (UniProt P37231); test: qHTS assay to identify small molecule agonists of the peroxisome proliferator-activated receptor gamma (PPARg) signaling pathway (AID 743094; active = well fitted activation curve with a large enough effect in the signal ratio in the repeat runs, not every such curve was filed as active; the % refers to the signal ratio)
Summary of the method: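 Quantitative HTS agonist mode: stable HEK293H line with UAS-beta-lactamase reporter under PPARg control, 17 h compound exposure at 37C, fluorescence after 1 h FRET substrate loading at room temperature.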

[9] = qHTS assay to identify small molecule antagonists of the peroxisome proliferator-activated receptor gamma (PPARg) signaling pathway - cell viability counter screen (AID 743194); also: nearly all actives have a fitted effect of over 55% in size
Summary of the method: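 Cytotoxicity counter screen in PPARg-bla HEK293H cells, same wells as reporter assay. Compounds plus 50 nM rosiglitazone (final) for 17 h at 37 C, then viability read by CellTiter-Glo luminescence.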

[10] = molecular target: Peroxisome proliferator-activated receptor gamma (Homo sapiens) (UniProt P37231); test: qHTS assay to identify small molecule antagonists of the peroxisome proliferator-activated receptor gamma (PPARg) signaling pathway (AID 743191; calls by dose curve; also: series mostly up to about 63 µM; nearly all actives have a fitted effect of over 30% in size)
Summary of the method: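 GeneBLAzer PPARg UAS-bla HEK293H cells, 5 h post-plating, exposed to compounds 17 h at 37C. LiveBLAzer B/G FRET substrate added for 1 h at room temperature; beta-lactamase reporter read by fluorescence intensity.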

Measured: Potency

Chain of Peroxisome proliferator-activated receptor gamma (Homo sapiens) (P37231 whole entry, looked up): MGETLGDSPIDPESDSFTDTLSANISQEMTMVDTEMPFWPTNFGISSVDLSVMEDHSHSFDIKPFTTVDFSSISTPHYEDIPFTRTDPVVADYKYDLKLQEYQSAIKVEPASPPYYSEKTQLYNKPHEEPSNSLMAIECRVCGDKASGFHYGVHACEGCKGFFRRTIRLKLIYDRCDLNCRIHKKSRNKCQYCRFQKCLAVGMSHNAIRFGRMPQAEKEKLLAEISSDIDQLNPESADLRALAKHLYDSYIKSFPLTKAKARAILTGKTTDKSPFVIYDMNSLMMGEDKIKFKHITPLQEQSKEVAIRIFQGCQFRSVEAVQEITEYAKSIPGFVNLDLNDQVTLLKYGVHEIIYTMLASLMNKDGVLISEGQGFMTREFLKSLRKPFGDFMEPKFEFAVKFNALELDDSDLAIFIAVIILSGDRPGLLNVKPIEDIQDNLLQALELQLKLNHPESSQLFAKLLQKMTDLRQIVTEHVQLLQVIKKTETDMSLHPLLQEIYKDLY
Chain of Aryl hydrocarbon receptor (Homo sapiens) (P35869 whole entry, looked up): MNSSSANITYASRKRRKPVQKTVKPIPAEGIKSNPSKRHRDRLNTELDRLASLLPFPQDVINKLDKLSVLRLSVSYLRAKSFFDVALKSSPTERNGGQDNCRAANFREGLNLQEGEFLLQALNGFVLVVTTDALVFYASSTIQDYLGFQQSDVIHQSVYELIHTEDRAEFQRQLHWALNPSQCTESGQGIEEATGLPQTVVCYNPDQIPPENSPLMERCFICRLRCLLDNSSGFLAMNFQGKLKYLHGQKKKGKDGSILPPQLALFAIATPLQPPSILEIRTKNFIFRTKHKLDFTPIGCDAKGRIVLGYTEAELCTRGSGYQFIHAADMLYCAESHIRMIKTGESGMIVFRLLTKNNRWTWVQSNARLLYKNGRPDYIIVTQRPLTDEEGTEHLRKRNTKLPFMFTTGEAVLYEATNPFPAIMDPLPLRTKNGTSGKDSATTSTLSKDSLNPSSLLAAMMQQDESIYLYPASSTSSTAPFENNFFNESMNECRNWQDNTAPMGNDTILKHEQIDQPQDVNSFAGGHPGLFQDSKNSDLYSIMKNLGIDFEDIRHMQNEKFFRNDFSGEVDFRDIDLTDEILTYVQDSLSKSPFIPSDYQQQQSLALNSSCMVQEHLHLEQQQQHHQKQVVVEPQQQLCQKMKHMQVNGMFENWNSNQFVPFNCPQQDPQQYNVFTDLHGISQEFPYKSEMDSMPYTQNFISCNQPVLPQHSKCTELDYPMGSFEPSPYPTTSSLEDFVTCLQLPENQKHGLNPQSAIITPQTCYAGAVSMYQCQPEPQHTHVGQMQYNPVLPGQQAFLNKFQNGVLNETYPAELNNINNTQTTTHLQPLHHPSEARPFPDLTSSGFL

COC(=O)C(C)O (stereo not drawn)
not listed: [8] | [9] | [10]
inactive: all other assays above

O=C1CCCc2ccccc21
not listed: [2] | [10]
inactive: all other assays above

CNCCC(Oc1ccccc1OC)c1ccccc1 (stereo not drawn)
not listed: [2]
inactive: all other assays above

NC1=NCC2c3ccccc3Cc3ccccc3N12 (stereo not drawn)
inactive: [1] | [2] | [3] | [5] | [6] | [7]

CC(C)Nc1nc(N)nc(Cl)n1
not listed: [2] | [7]
inactive: all other assays above
